Measured values reported in PubChem BioAssay (NCI).
The panel holds about 83,000 compounds, 20% with a hit somewhere; the sample as a whole holds those more often.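 For each line, cells grew in 96-well plates with the test compound present at a single concentration for 48 hours.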 Unmarked numbers belong to inactive results. Activity calls are given as the source filed them. Rule for the calls: active = growth percent below 10; inactive = the rest.

Tests used:
Assay in all cases: NCI-60 one-dose screen, 48 h (100 = growth as untreated, 0 = no growth, -100 = all killed)
NCI-H23 lung = details: 10 µM unless noted
NCI-H226 lung = details: 10 µM unless noted
NCI-H322M lung = details: 10 µM unless noted
HOP-62 NSCLC = details: 10 µM unless noted
NCI-H460 lung = details: 10 µM unless noted
HOP-92 NSCLC = details: 10 µM unless noted
NCI-H522 lung = details: 10 µM unless noted
A549/ATCC NSCLC = details: 10 µM unless noted
786-0 renal = details: 10 µM unless noted
COLO 205 colon = details: 10 µM unless noted
DU-145 prostate = details: 10 µM unless noted
K-562 leukemia = details: 10 µM unless noted
MALME-3M melanoma = details: 10 µM unless noted
MDA-MB-231 breast = details: 10 µM unless noted
RXF 393 renal = details: 10 µM unless noted
SF-268 CNS = details: 10 µM unless noted
SF-295 CNS = details: 10 µM unless noted
SF-539 CNS = details: 10 µM unless noted
UACC-257 melanoma = details: 10 µM
M14 melanoma = details: 10 µM unless noted

SMILES | growth (NCI-H23 lung) | growth (NCI-H226 lung) | growth (NCI-H322M lung) | growth (HOP-62 NSCLC) [%] | growth (NCI-H460 lung) | growth (HOP-92 NSCLC) | growth (NCI-H522 lung) | growth (A549/ATCC NSCLC) | growth (786-0 renal) | growth (COLO 205 colon) | growth (DU-145 prostate) | growth (K-562 leukemia) | growth (MALME-3M melanoma) | growth (MDA-MB-231 breast) | growth (RXF 393 renal) | growth (SF-268 CNS) | growth (SF-295 CNS) | growth (SF-539 CNS) | growth (UACC-257 melanoma) | growth (M14 melanoma)
COc1ccc(C2CC(=O)Nc3c2c(C)nn3-c2nc3ccccc3[nH]2)cc1OC (configuration not stated) | 48.7% | 58.7% | 75.9% | 67.8 | 63.7% | 89.3% | 98.2% | 61.1% | 87.5% | 106% | 86.6% | 63% | 38.5% | 87.1% | 12.2% | 69.9% | -9% (active) | 97.7% | 89% | 48.1%
CC(C)C[C@H](NC(=O)Cn1ccc(NCc2ccccc2)cc1=O)B(O)O | 31.7% | -75% (active) | 91.3% | 44.9 | 60.5% | 2.85% (active) | -20.7% (active) | 40.4% | 20.6% | 32% | 36.6% | 15.6% | -21.2% (active) | 28% | -51.7% (active) | 3.08% (active) | 28.4% | -29.4% (active) | -3% (active) | -17% (active)
COc1ccc(-c2nc3sccn3c2-c2ccnc(NCCCNS(=O)(=O)c3ccc(F)cc3)n2)cc1 | 1.5% (active) | -4.69% (active) | 41.2% | 30.9 | 19.5% | 44.2% | -1.46% (active) | 14% | 35.5% | 1.87% (active) | 10.9% | 14.2% | 12.7% | 43.2% | 52.9% | 17.2% | 12.9% | 28.4% | 26.1% | 12.4%
CCn1cc(C(=O)O)c(=O)c2cc(F)c(N3CCN(S(=O)(=O)c4cccc5ccccc45)CC3)cc21 | 0.0593% (active) | 21.9% | -14.5% (active) | 15.1 | 8.04% (active) | -8.49% (active) | -33.9% (active) | 3.78% (active) | 24.3% | -87.6% (active) | 18.9% | 15.4% | -16% (active) | 23.9% | 29% | 16.4% | 7.68% (active) | 17.4% | 14% | 17.9%
COc1cc2nc(N3CCC[C@@H](NC4=CC(=O)c5ccccc5C4=O)C3)nc(N)c2cc1OC | 87.2% | 113% | -65.3% (active) | 94.5 | -72.9% (active) | 84.8% | 94.3% | -74.6% (active) | 94.7% | -71.8% (active) | -53.8% (active) | -47.1% (active) | 94.8% | -71.2% (active) | -76.3% (active) | -47.4% (active) | -89% (active) | -99.9% (active) | 95.3% | 96.3%
CC(=O)Nc1ccc2c(c1)/C(=C\C=C/c1ccc([N+](C)(C)C)cc1)c1ccccc1-2 | 54.5% | 57.9% | 50.1% | 18.4 | 73.4% | 52% | 18.1% | 43.2% | 55.4% | 58.1% | 73% | 49.5% | 86.5% | 63.7% | 99.1% | 48.6% | 46.5% | 42.4% | – | 71.5%
CCNC(=O)CCCCC(=O)c1c(C)[nH]c(/C=C2\N=C(c3ccc[nH]3)C=C2OC)c1C | 35% | 65.7% | 37.9% | 42.7 | -65.1% (active) | -71.6% (active) | -91.7% (active) | 9.45% (active) | -51.9% (active) | 1.23% (active) | 2.48% (active) | 51.5% | 51.6% | 0.721% (active) | -48% (active) | 27.2% | -22.1% (active) | 54.8% | 54.6% | 5.27% (active)
CCOC(=O)C1=C(CSC(=S)N(C2CCCCC2)C2CCCCC2)N(C)C(=O)NC1c1ccccc1 (configuration not stated) | 76.5% | 58.8% | 91.9% | 63.1 | 12.7% | 69% | 58.1% | 47.2% | 48.6% | 60.6% | 46.8% | 35.2% | 71.8% | 62.9% | 43.6% | 49% | 39.9% | 71.6% | 61.4% | 56.9%
CC1CCc2c(sc(NC(=O)CSc3nnc4ccccn34)c2C(N)=O)C1 (configuration not stated) | 109% | 103% | 121% | 110 | 106% | 97.8% | 108% | 118% | 115% | 126% | 144% | 117% | 181% | 102% | 1.36% (active) | 109% | 93.6% | 137% | – | 117%
COc1cc(NC(=O)CSc2nc3ccc(C)cc3c(=O)n2-c2ccccc2)cc(OC)c1OC | 84.1% | 82.6% | 101% | 91.2 | 101% | 49.5% | 68.7% | 83.9% | 89.4% | 111% | 110% | 87.1% | 90.5% | 77.3% | 86.2% | 86.2% | 92.2% | 93.6% | 83% | 79.9%
Cc1cnc(NC(=O)C(Cc2ccccc2)NC(=O)c2ccccc2)s1 (configuration not stated) | 86% | 70.2% | 105% | 84.1 | 74.3% | 19.1% | 63.9% | 90.7% | 96.9% | 91.9% | 85.5% | 29.7% | 54% | 77.9% | 50.2% | 96.9% | 65.9% | 87% | – | 52%
Cc1ccc(-c2csc3nc(C)c(CCCl)c(=O)n23)cc1 | 87.5% | 78.6% | 98.5% | 87.8 | 99.5% | 80.8% | 88.8% | 98% | 104% | 119% | 104% | 95% | 107% | 79.9% | 106% | 91.4% | 104% | 108% | – | 103%
Cn1c(=O)c2c(nc3n2CCN(CCc2ccc(OCCN4CCOCC4)cc2)C3)n(C)c1=O | 101% | 100% | 100% | 106 | 107% | 96.6% | 94.2% | 99.4% | 99.6% | 115% | 109% | 109% | 106% | 104% | 111% | 105% | 106% | 109% | – | 105%
COc1ccc(Cl)cc1NC(N)=S | 94.6% | 107% | 108% | 110 | 109% | 92.2% | 80.7% | 103% | 102% | 127% | 108% | 104% | 104% | 104% | 112% | 99.5% | 106% | 99.8% | – | 105%
CCOC(=O)CC/C(C)=N\Nc1ccc([N+](=O)[O-])cc1 | 99.5% | 67.9% | 77.3% | 63.2 | 27.1% | 89.8% | 38.8% | 24.4% | 72.9% | 34.7% | 88.6% | 6.98% (active) | 104% | 80.8% | 97.5% | 73.5% | 60% | 69.8% | – | 29.3%
Cc1cccc2cc(/C=C/C(=O)/C=C/c3ccc(Cl)cc3)c(=O)[nH]c12 | 62.8% | 62.1% | 88.8% | 64.6 | 73.1% | 96.3% | 48.4% | 65.6% | 14.5% | 37.8% | 39.1% | 10.8% | 106% | 25.7% | 36.8% | 62% | 83.8% | 69.7% | – | 30.5%
